Only some compounds are listed: those with a hit (about 1.4% of all), similar ones and a draw of the others.
Polio RdRp inh = inhibitors of poliovirus RNA polymerase binding and polymerization. P03300. poliovirus polymerase elongation, fluorescence polarization; stronger effect = lower value. % elongation, % (compound at 16.7 µg/mL). 150,000 tested, 0.66% active. AID 588519; in the data active means % elongation below about 90%
MbtI inh = MbtI salicylate synthase inhibition; P9WFX0; purified MbtI enzyme, fluorescence intensity read-out; inhibition, % (no concentration beside the values); 100,000 tested, 0.89% active; in the data active means inhibition mostly above about 56%, no sharp cut-off; inactive means mostly below about 77%
MenB inh = Mtb MenB enzyme inhibition. P9WNP5. MenB enzyme assay, absorbance read-out. inhibition, % (no concentration beside the values). 100,000 tested, 0.43% active. AID 540299; in the data active means inhibition above about 21%, passing the limit was not always enough
Target sequence (P9WNP5 whole entry, looked up): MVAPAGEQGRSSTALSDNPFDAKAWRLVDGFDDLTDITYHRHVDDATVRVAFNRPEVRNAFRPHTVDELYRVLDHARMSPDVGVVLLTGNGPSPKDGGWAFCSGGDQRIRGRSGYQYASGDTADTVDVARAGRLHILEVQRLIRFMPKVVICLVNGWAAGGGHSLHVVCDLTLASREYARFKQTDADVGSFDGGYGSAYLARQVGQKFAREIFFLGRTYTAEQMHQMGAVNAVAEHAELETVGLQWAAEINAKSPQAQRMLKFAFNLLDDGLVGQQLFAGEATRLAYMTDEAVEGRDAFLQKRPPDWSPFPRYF
Starred values were filed as active, the others as inactive; . = not tested or not shown.

SMILES | Polio RdRp inh | MbtI inh | MenB inh
CN(CC(=O)Nc1ccc(F)cc1)C(=O)CSc1ccc2c(c1)OCCO2 | 106 | 98* | -24
COC(=O)/C=C/S(=O)(=O)c1ccc2ccccc2c1 | 99 | 101* | -2
CCc1ccc(CC(=S)N2CCOCC2)cc1 | 104 | 4 | -18
COc1ccc(N2C(=O)CC(SC(N)=Nc3ccccc3)C2=O)cc1 (stereo not given) | 103 | . | -12
O=C1NC(=S)C(=C2CCCC2)S1 | 89 | 77* | -27
CCOc1ccc2nc(Nc3nc4c(c(=O)[nH]3)CCCC4)nc(C)c2c1 | 102 | -2 | -18
O=S(=O)(c1ccc(Cl)cc1)N(O)c1ccc(Cl)cc1 | 97 | 88* | 19
CNC(=O)c1c(C)nc(SCC(=O)OCC(=O)Nc2ccc(C)c(C)c2)c(C#N)c1-c1ccco1 | 103 | 2 | -33
Cc1[nH]c(=S)n(C2CCCCC2)c1C | 101 | 35 | -16
CC(C)(C)c1ccc(-c2nc(=S)[nH][nH]2)cc1 | 97 | -50 | 5
CN1CCC2=C[C@@H](O)C3OC(=O)c4cc5c(cc4C3[C@H]21)OCO5 (stereo not given in full) | 100 | 166 | -5
CCOc1cccc(CNCCN2CCOCC2)c1 | 97 | -2 | -46
O=C(CS(=O)(=O)Cc1ccccc1)Nc1ccc2c(c1)OCO2 | 103 | 7 | -16
Cc1[nH]ncc1CNC(=O)c1ccc(NC(=O)C2=CSCCO2)cc1 | 101 | -1 | -14
O=S(=O)(c1ccc(N2CCC(CNc3nc4ccccc4s3)CC2)cc1)N1CCOCC1 | 103 | 43 | 39*
C=CCNc1nc(C(C)C)nc2c1nnn2Cc1ccccc1 | 102 | -3 | 23
O=C(CC1Sc2ccccc2NC1=O)OCc1nc2scc(-c3ccco3)c2c(=O)[nH]1 (stereo not given) | 124 | 2 | -9
Cc1nc2ccccc2c(=O)n1-c1ccc(C(=O)NC(C)c2ccccn2)cc1 (stereo not given) | 34* | 0 | -35
CCN1C(=O)c2ccccc2Sc2ccc(NC(=O)Nc3ccccc3OC)cc21 | 104 | . | .
CC(=O)c1ccc(N2CCN(C(=O)Nc3cn(CC(C)C)c(=O)c4ccccc34)CC2)cc1 | 76* | . | .
COc1ccc2nc(NC(=O)c3ccccc3NS(=O)(=O)c3cccs3)sc2c1 | 95 | 102 | -67
COC(=O)c1ccc(OCC(=O)/C(C#N)=C(\C)N)cc1 | 108 | 10 | -18
CC1SC(/N=C/c2ccc(F)cc2)=NNC1=O (stereo not given) | 105 | . | -13
O=c1[nH]c(CN2CCN(Cc3ccccc3)CC2)nc2ccccc12 | 104 | -4 | 4
O=C(CCCc1ccccc1)Nc1scc2c(=O)oc3ccccc3c12 | 79* | . | 8
SMILES | Polio RdRp inh | MbtI inh | MenB inh
NC(=O)C1CCN(C(=O)NC2CCCCC2)CC1 | 100 | -12 | -4
Cc1ccc(S(=O)(=O)N2CCCC(NC(=O)NCc3ccco3)C2)cc1 (stereo not given) | 103 | -8 | -22
Cc1cc(NCCCN2CCCC2=O)n2c(nc3ccccc32)c1C#N | 104 | 70 | 37*
Cc1cc(C)cc(-n2c(=O)c3oc4ccccc4c3n(CC#N)c2=O)c1 | 100 | -12 | -8
O=C(O)CC1(CC(=O)Nc2nccs2)CCCC1 | 104 | -8 | -21
CC(C)CNc1ncnc2c1oc1ccccc12 | 108 | -33 | -19
Nc1nc(N)nc(-c2ccccc2)n1 | 101 | -2 | -9
COCCn1c(C)cc(/C=N/n2c(-c3ccccc3C)n[nH]c2=S)c1C | 82* | 96* | -37
O=c1cc(-c2ccccc2)sc(=O)[nH]1 | 108 | . | 5
O=C(O)CCCS(=O)(=O)c1ccccc1 | 101 | 10 | 35*
Cc1cc(SCC(=O)Nc2oc(C)c3c(C)n[nH]c(=O)c23)nc2ccccc12 | 106 | 57 | 11
CSc1s[nH]c(=O)c1C#N | 86* | . | 9
Cc1[nH]n(-c2ccccc2)c(=O)c1Sc1ccc(Cl)cc1 | 102 | -207 | -6
O=C1NC(=O)C(=C/C=C/c2ccccc2)C(=O)N1 | 104 | 78* | -73
CCn1c(O)c(C=NCCCCCc2nc(-c3ccc(C)cc3)no2)c(=O)n(CC)c1=S | 103 | 1 | -42
COc1cccc(N2CCN(C(=O)Cn3ncc4c5ccccc5n(C)c4c3=O)CC2)c1 | 106 | . | .
Cc1ccc(N=C2NN=C(c3ccccc3)C(C(=O)Nc3ccc4c(c3)OCO4)S2)cc1 (stereo not given) | 85* | 39 | -7
CCn1c(COc2ccc(C)cc2)nnc1SCC(=O)N1CCCc2ccccc21 | 99 | 1 | 23
O=C(CSC1=Nc2ccccc2C2CC=NN12)Nc1ccc2c(c1)CCC2 (stereo not given) | 3.0* | 17 | -124
COc1ccc(CCNC(=O)c2ccc3c(c2)N(Cc2cccc(C)c2)C(=O)c2ccccc2S3(=O)=O)cc1OC | 82* | . | .
COc1ccc(-n2c(-c3ccco3)nc3ccccc3c2=O)cc1 | 100 | -1 | -2
CC(=O)Nc1ccc(S(=O)(=O)N=S(C)(C)=O)cc1 | 102 | -7 | -2
O=c1c2c3c(sc2ncn1Cc1ccccc1)CCC3 | 110 | 14 | 13
Cc1ccc(Cl)cc1NC(=O)c1csnn1 | 95 | . | .
CCOC(=O)N1CCN(Cn2c(=S)sc3ccccc32)CC1 | 107 | 89* | -37
SMILES | Polio RdRp inh | MbtI inh | MenB inh
CCN1CCCC1CNC(=O)c1ccccc1Sc1ccccc1C#N (stereo not given) | 102 | 24 | 7
C=CCc1cccc(O)c1O | 101 | 89* | .
O=C(O)c1ccnc(N2CCCC2)c1 | 101 | 89 | -2
N/C(=N\O)c1c(Cl)cccc1Cl | 104 | 200 | 11
Cc1ccc(C)n1-c1cccc(C(=O)O)c1 | 34* | . | -30
O=C(O)C1CC1c1ccccc1 (stereo not given) | 99 | -10 | -34
Cc1ccc(N(CC(=O)Nc2ccc(C)c(Cl)c2)S(=O)(=O)c2cccs2)cc1 | 89* | . | .
Cc1cc(C)c2oc(-c3cc(N)cc(C)c3O)nc2c1 | 102 | -11 | 2
CC(C)c1ccc(C=C2C(=O)NC(=O)NC2=O)cc1 | 77* | 6 | -7
c1ccc(CNC2=NCCC2)nc1 | 100 | 3 | -43
CC1CCN(C(=O)c2ccc(Br)cc2)CC1 | 102 | 4 | 36*
CCOC(=O)c1c(NC(=O)c2ccccc2C(=O)O)sc2c1CCCC2 | 100 | -1 | 4
CCn1c(=O)c2sccc2n2c(CCCC(=O)N3CCN(c4ccccc4OC)CC3)nnc12 | 116 | . | .
O=C(O)c1ccccc1CSc1nc2ccccc2[nH]1 | 96 | 56* | 4
COC(=O)c1ccc(-c2nc(O)c3c4ccccc4c(=O)[nH]n23)cc1 | 45 | 10 | -19
Nc1nccnc1C(=O)OCC(=O)N(c1ccccc1)C1CCCCC1 | 103 | 102 | 1
CCOc1ccc(N(CC)S(=O)(=O)N2CCCC(C(=O)N3CCc4ccccc43)C2)cc1 (stereo not given) | 102 | -20 | 4
O=C(O)c1cccc(NC(=O)C2CC=CCC2C(=O)O)c1 (stereo not given) | . | -2 | .
Cc1cccc(NC(=S)Nc2ccc(N(C)C)cc2)c1 | 99 | 16 | -19
N#Cc1c(SCCCOc2ccccc2)sc2c(=O)[nH]c(=O)[nH]c12 | 103 | . | 21*
